# Test results taken from the supplement of paper PMC6522484.
# ± gives the standard deviation of the averaged measurements.
# Legend:
# DLD1 [1] = assay: cell viability (CellTiter-Glo) relative to plate median (fraction of plate median); higher = more viable cells; settings: 5 µM; treatment time 24 h; reporter: 7TFP
# Outline: (§1)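 Each entry is a luminescence signal normalised to the plate median, averaged over independent replicates. The replicate count was two, and the cells were colorectal cancer lines with stable lentiviral TCF/Wnt firefly luciferase reporters exposed to library compounds at a final 5 µM for 24 h. Firefly luciferase and CellTiterGlo were measured on parallel plates.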
# HCT116 = assay: as above; settings: 5 µM; treatment time 24 h; reporter: TCF4/Wnt
# Outline: as §1
# SW480 [2] = assay: as above; settings: 5 µM; treatment time 24 h; reporter: 7TFP
# Outline: as §1
# DLD1 [3] = assay: TCF/Wnt firefly luciferase reporter signal relative to plate median (fraction of plate median); higher = higher Wnt reporter signal; settings: 5 µM; treatment time 24 h; reporter: 7TFP
# Outline: as §1
# SW480 [4] = assay: as above; settings: 5 µM; treatment time 24 h; reporter: 7TFP
# Outline: as §1
structure (smiles),measurement,setting,value
O=c1cc[nH]c(=S)[nH]1 [Thiouracil],cell viability,DLD1 [1],1.08 ± 0.17
same,cell viability,HCT116,1.12 ± 0.11
same,cell viability,SW480 [2],1.04 ± 0.064
same,TCF/Wnt firefly luciferase reporter signal,DLD1 [3],0.944 ± 0.093
same,TCF/Wnt firefly luciferase reporter signal,SW480 [4],0.8625 ± 0.00071
CCCNC(C)C(=O)Nc1ccccc1C (stereo not given),cell viability,DLD1 [1],1 ± 0.013
same,cell viability,HCT116,0.972 ± 0.096
same,cell viability,SW480 [2],1.03 ± 0.028
same,TCF/Wnt firefly luciferase reporter signal,DLD1 [3],0.912 ± 0.028
same,TCF/Wnt firefly luciferase reporter signal,SW480 [4],0.96 ± 0.03
C1CNCCN1,cell viability,DLD1 [1],1.004 ± 0.0092
same,cell viability,HCT116,0.96 ± 0.071
same,cell viability,SW480 [2],0.987 ± 0.018
same,TCF/Wnt firefly luciferase reporter signal,DLD1 [3],1.25 ± 0.021
same,TCF/Wnt firefly luciferase reporter signal,SW480 [4],1.05 ± 0.042
C[C@@H]1C/C=C/C=C/C=C/C=C/[C@H](O[C@@H]2O[C@H](C)[C@@H](O)[C@H](N)[C@@H]2O)C[C@@H]2O[C@](O)(C[C@@H](O)C[C@H]3O[C@@H]3/C=C/C(=O)O1)C[C@H](O)[C@H]2C(=O)O,cell viability,DLD1 [1],1.03 ± 0.08
same,cell viability,HCT116,0.915 ± 0.13
same,cell viability,SW480 [2],0.987 ± 0.019
same,TCF/Wnt firefly luciferase reporter signal,DLD1 [3],0.921 ± 0.033
same,TCF/Wnt firefly luciferase reporter signal,SW480 [4],0.962 ± 0.028
CCCCCCCCCCCC[C@@H](C(=O)O)[C@H](C)C(=O)O,cell viability,DLD1 [1],1.005 ± 0.0071
same,cell viability,HCT116,1.08 ± 0.25
same,cell viability,SW480 [2],1 ± 0.028
same,TCF/Wnt firefly luciferase reporter signal,DLD1 [3],0.944 ± 0.11
same,TCF/Wnt firefly luciferase reporter signal,SW480 [4],1.03
O=C(C=Cc1ccc(O)cc1)c1ccccc1O,cell viability,DLD1 [1],0.926 ± 0.089
same,cell viability,HCT116,0.881 ± 0.03
same,cell viability,SW480 [2],1.02 ± 0.028
same,TCF/Wnt firefly luciferase reporter signal,DLD1 [3],1.06 ± 0.035
same,TCF/Wnt firefly luciferase reporter signal,SW480 [4],1.07 ± 0.092
OCc1ccccc1O[C@@H]1O[C@H](CO)[C@@H](O)[C@H](O)[C@H]1O,cell viability,DLD1 [1],0.971 ± 0.098
same,cell viability,HCT116,0.971 ± 0.056
same,cell viability,SW480 [2],0.969 ± 0.0042
same,TCF/Wnt firefly luciferase reporter signal,DLD1 [3],0.862 ± 0.099
same,TCF/Wnt firefly luciferase reporter signal,SW480 [4],0.967 ± 0.042
CN1CCC(=C2c3ccccc3Sc3ccccc32)CC1,cell viability,DLD1 [1],1.004 ± 0.0092
same,cell viability,HCT116,0.913 ± 0.032
same,cell viability,SW480 [2],1.03 ± 0.059
same,TCF/Wnt firefly luciferase reporter signal,DLD1 [3],0.874 ± 0.026
same,TCF/Wnt firefly luciferase reporter signal,SW480 [4],0.944 ± 0.071
CCOc1ccc(C(=O)c2ccc(OC)c(O)c2O)cc1,cell viability,DLD1 [1],1.01 ± 0.052
same,cell viability,HCT116,1.07 ± 0.028
same,cell viability,SW480 [2],1 ± 0.038
same,TCF/Wnt firefly luciferase reporter signal,DLD1 [3],0.966 ± 0.025
same,TCF/Wnt firefly luciferase reporter signal,SW480 [4],1.03 ± 0.021
O=C([O-])c1ccccc1O.[Na+],cell viability,DLD1 [1],1.06 ± 0.035
same,cell viability,HCT116,1.02 ± 0.077
same,cell viability,SW480 [2],1.07 ± 0.028
same,TCF/Wnt firefly luciferase reporter signal,DLD1 [3],1.04 ± 0.09
same,TCF/Wnt firefly luciferase reporter signal,SW480 [4],1.02 ± 0.014
NCCCS(=O)(=O)O,cell viability,DLD1 [1],0.999 ± 0.044
same,cell viability,HCT116,0.993 ± 0.052
same,cell viability,SW480 [2],0.974 ± 0.011
same,TCF/Wnt firefly luciferase reporter signal,DLD1 [3],0.969 ± 0.14
same,TCF/Wnt firefly luciferase reporter signal,SW480 [4],1.11 ± 0.05
CC(=O)O[C@@H]1CO[C@H]2O[C@H]3[C@@H](C(C=O)=C[C@H](O)[C@@H]4C5=C(C(C)C)CC[C@]5(C)CC[C@@]34C)[C@@]2(O)C1=O [Striatal B],cell viability,DLD1 [1],1 ± 0.17
same,cell viability,HCT116,0.89 ± 0.16
same,cell viability,SW480 [2],1.05 ± 0.021
same,TCF/Wnt firefly luciferase reporter signal,DLD1 [3],1 ± 0.16
same,TCF/Wnt firefly luciferase reporter signal,SW480 [4],1.025 ± 0.0071
COc1cc(O)c2c(=O)c(O)c(-c3ccc(O)c(O)c3)oc2c1,cell viability,DLD1 [1],1.06 ± 0.014
same,cell viability,HCT116,0.992 ± 0.11
same,cell viability,SW480 [2],1.065 ± 0.0071
same,TCF/Wnt firefly luciferase reporter signal,DLD1 [3],1 ± 0.12
same,TCF/Wnt firefly luciferase reporter signal,SW480 [4],1.045 ± 0.0071
Oc1c(Cl)cc(Cl)c(Cl)c1Cc1c(O)c(Cl)cc(Cl)c1Cl,cell viability,DLD1 [1],0.934 ± 0.021
same,cell viability,HCT116,1.03 ± 0.1
same,cell viability,SW480 [2],1.02 ± 0.028
same,TCF/Wnt firefly luciferase reporter signal,DLD1 [3],1.34 ± 0.18
same,TCF/Wnt firefly luciferase reporter signal,SW480 [4],1.15 ± 0.021
Nc1[nH]cnc2ncnc1-2,cell viability,DLD1 [1],1.2
same,cell viability,HCT116,1.1 ± 0.071
same,cell viability,SW480 [2],1.82 ± 0.028
same,TCF/Wnt firefly luciferase reporter signal,DLD1 [3],0.981 ± 0.012
same,TCF/Wnt firefly luciferase reporter signal,SW480 [4],1.65 ± 0.26
CCCOc1ccc(C(=O)OCCN(CC)CC)cc1N,cell viability,DLD1 [1],0.9545 ± 0.0064
same,cell viability,HCT116,0.994 ± 0.051
same,cell viability,SW480 [2],0.95 ± 0.038
same,TCF/Wnt firefly luciferase reporter signal,DLD1 [3],0.97 ± 0.057
same,TCF/Wnt firefly luciferase reporter signal,SW480 [4],1.095 ± 0.0071
CC(=O)Nc1ccc(S(=O)(=O)c2ccc(NC(C)=O)cc2)cc1,cell viability,DLD1 [1],0.966 ± 0.1
same,cell viability,HCT116,0.94 ± 0.012
same,cell viability,SW480 [2],0.931 ± 0.012
same,TCF/Wnt firefly luciferase reporter signal,DLD1 [3],1.09 ± 0.035
same,TCF/Wnt firefly luciferase reporter signal,SW480 [4],1.05 ± 0.042
COC(=O)c1c(C)cc(O)cc1O,cell viability,DLD1 [1],0.999 ± 0.03
same,cell viability,HCT116,0.837 ± 0.23
same,cell viability,SW480 [2],1 ± 0.037
same,TCF/Wnt firefly luciferase reporter signal,DLD1 [3],1.15 ± 0.014
same,TCF/Wnt firefly luciferase reporter signal,SW480 [4],0.984 ± 0.11
O=c1cccc2ccc(O)c(O)c2c1O,cell viability,DLD1 [1],0.975 ± 0.012
same,cell viability,HCT116,0.994 ± 0.11
same,cell viability,SW480 [2],0.966 ± 0.033
same,TCF/Wnt firefly luciferase reporter signal,DLD1 [3],0.994 ± 0.079
same,TCF/Wnt firefly luciferase reporter signal,SW480 [4],1.06 ± 0.042
Nc1nc(F)nc2c1ncn2[C@@H]1O[C@H](COP(=O)(O)O)[C@@H](O)[C@@H]1O,cell viability,DLD1 [1],0.987 ± 0.061
same,cell viability,HCT116,0.942 ± 0.019
same,cell viability,SW480 [2],0.972 ± 0.054
same,TCF/Wnt firefly luciferase reporter signal,DLD1 [3],0.926 ± 0.018
same,TCF/Wnt firefly luciferase reporter signal,SW480 [4],1.04 ± 0.021
NS(=O)(=O)c1cc2c(cc1C(F)(F)F)NC(Cc1ccccc1)NS2(=O)=O (stereo not given),cell viability,DLD1 [1],0.992 ± 0.04
same,cell viability,HCT116,0.969 ± 0.058
same,cell viability,SW480 [2],0.9875 ± 0.0035
same,TCF/Wnt firefly luciferase reporter signal,DLD1 [3],0.836 ± 0.075
same,TCF/Wnt firefly luciferase reporter signal,SW480 [4],0.885 ± 0.064
C=CCSCC=C,cell viability,DLD1 [1],0.9785 ± 0.0078
same,cell viability,HCT116,0.967 ± 0.047
same,cell viability,SW480 [2],0.98 ± 0.029
same,TCF/Wnt firefly luciferase reporter signal,DLD1 [3],0.959 ± 0.015
same,TCF/Wnt firefly luciferase reporter signal,SW480 [4],0.95 ± 0.05
CCN(CC)CCNC(=O)c1ccc(NC(C)=O)cc1,cell viability,DLD1 [1],1.01 ± 0.075
same,cell viability,HCT116,1.05 ± 0.071
same,cell viability,SW480 [2],1.06 ± 0.035
same,TCF/Wnt firefly luciferase reporter signal,DLD1 [3],1.08 ± 0.028
same,TCF/Wnt firefly luciferase reporter signal,SW480 [4],1.14 ± 0.014
NCCCC(=O)O [gamma-AMINOBUTYRIC ACID],cell viability,DLD1 [1],1.02 ± 0.046
same,cell viability,HCT116,1.02 ± 0.11
same,cell viability,SW480 [2],1.04 ± 0.05
same,TCF/Wnt firefly luciferase reporter signal,DLD1 [3],1.06 ± 0.093
same,TCF/Wnt firefly luciferase reporter signal,SW480 [4],0.89 ± 0.24
COc1cc(-c2cc(=O)c3c(O)c(OC)c(OC)c(OC)c3o2)cc(OC)c1OC,cell viability,DLD1 [1],0.948 ± 0.073
same,cell viability,HCT116,1.06 ± 0.098
same,cell viability,SW480 [2],0.956 ± 0.02
same,TCF/Wnt firefly luciferase reporter signal,DLD1 [3],1.02 ± 0.028
same,TCF/Wnt firefly luciferase reporter signal,SW480 [4],0.936 ± 0.021
O=c1c(O)cc([C@H]2Oc3cc(O)cc(O)c3C[C@H]2O)cc2c([C@H]3Oc4cc(O)cc(O)c4C[C@H]3O)cc(O)c(O)c12,cell viability,DLD1 [1],0.934 ± 0.033
same,cell viability,HCT116,1.01 ± 0.02
same,cell viability,SW480 [2],0.966 ± 0.02
same,TCF/Wnt firefly luciferase reporter signal,DLD1 [3],0.949 ± 0.044
same,TCF/Wnt firefly luciferase reporter signal,SW480 [4],1.04 ± 0.1
Cc1cc(=O)oc2c(O)c(O)ccc12,cell viability,DLD1 [1],0.961 ± 0.17
same,cell viability,HCT116,0.943 ± 0.03
same,cell viability,SW480 [2],0.925 ± 0.044
same,TCF/Wnt firefly luciferase reporter signal,DLD1 [3],0.869 ± 0.08
same,TCF/Wnt firefly luciferase reporter signal,SW480 [4],0.944 ± 0.0071
Cc1cc2nc3c(=O)[nH]c(=O)nc-3n(C[C@H](O)[C@H](O)[C@H](O)CO)c2cc1C,cell viability,DLD1 [1],0.984 ± 0.052
same,cell viability,HCT116,0.919 ± 0.051
same,cell viability,SW480 [2],0.974 ± 0.016
same,TCF/Wnt firefly luciferase reporter signal,DLD1 [3],1.07 ± 0.035
same,TCF/Wnt firefly luciferase reporter signal,SW480 [4],0.907 ± 0.021
